Bioassay records deposited in PubChem BioAssay by National Center for Advancing Translational Sciences (NCATS).
GoLoco inh red = RGS12 GoLoco-Gai1 interaction inhibition | Gai1:RGS12 GoLoco peptide FP, rhodamine, 10 min | Potency, µM (series often up to 61.6 µM), for inactives: at the top dose activity, negative = inhibition, actives largely listed as inhibitors | 0.44% of 230,000 active; active = well fitted inhibition curve with a large enough effect, not every such curve was filed as active; inactive = no such curve, though single readings can be large or run the other way; note: potency is the fitted concentration of half-maximal effect; nearly all actives have a fitted effect of over 30% in size
Target sequence (P63096 whole entry, looked up): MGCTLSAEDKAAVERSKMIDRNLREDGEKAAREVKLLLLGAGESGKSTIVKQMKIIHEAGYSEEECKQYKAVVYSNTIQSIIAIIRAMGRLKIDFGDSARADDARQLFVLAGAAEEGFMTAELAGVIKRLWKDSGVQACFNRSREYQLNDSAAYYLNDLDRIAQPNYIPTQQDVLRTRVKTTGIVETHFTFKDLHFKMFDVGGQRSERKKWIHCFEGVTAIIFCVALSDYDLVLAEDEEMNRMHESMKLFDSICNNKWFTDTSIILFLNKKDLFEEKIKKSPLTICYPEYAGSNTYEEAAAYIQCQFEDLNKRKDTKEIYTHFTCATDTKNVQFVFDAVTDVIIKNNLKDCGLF
JMJD2E inh = blocks human JMJD2E demethylase activity | JMJD2E catalytic domain, FDH-coupled NADH fluorescence (FDH is formaldehyde dehydrogenase) | 1.6% of 230,000 active | Potency, µM (series often up to 57.1 µM), inactives show at the top dose activity change, negative = inhibition, usual class: inhibitors | B2RXH2; active = well fitted inhibition curve with a large enough effect, not every such curve was filed as active; inconclusive = small, poorly fitted or top-dose-only effect, or another doubt; inactive = no such curve, though single readings can be large or run the other way;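 note: potency is the fitted concentration of half-maximal effect; 0% = wells with enzyme and -100% = buffer wells without enzyme; nearly all actives have a fitted effect of over 50% in size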
FBPA coupling cs = coupling enzyme interference in Giardia aldolase counter-screen. activity change, negative = inhibition, % at 58.2 µM, hits read low. 0.67% of 290,000 active. coupling enzyme system counterscreen, AmpLite Red fluorescence; in the data active = activity change below about -30%
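Activity here indicates interference with the coupling reaction, not aldolase inhibition. Compounds at 57.5 uM final met coupling enzymes for 10 min at RT; substrate and AmpLite Red detection followed, with a 525/598 nm fluorescence read after 20 min.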
NPSR antag = blocks cAMP signaling of the human neuropeptide S receptor; Q6W5P4; CHO-NPSR cells, cAMP TR-FRET, antagonist mode; Potency, µM (highest dose often 38.3 µM), for inactives: top-dose activity change, negative = inhibition, most hits filed as inhibitors; 1% of 220,000 active; note: potency is the fitted concentration of half-maximal effect; nearly all actives have a fitted effect of over 50% in size
Target sequence (Q6W5P4 whole entry, looked up): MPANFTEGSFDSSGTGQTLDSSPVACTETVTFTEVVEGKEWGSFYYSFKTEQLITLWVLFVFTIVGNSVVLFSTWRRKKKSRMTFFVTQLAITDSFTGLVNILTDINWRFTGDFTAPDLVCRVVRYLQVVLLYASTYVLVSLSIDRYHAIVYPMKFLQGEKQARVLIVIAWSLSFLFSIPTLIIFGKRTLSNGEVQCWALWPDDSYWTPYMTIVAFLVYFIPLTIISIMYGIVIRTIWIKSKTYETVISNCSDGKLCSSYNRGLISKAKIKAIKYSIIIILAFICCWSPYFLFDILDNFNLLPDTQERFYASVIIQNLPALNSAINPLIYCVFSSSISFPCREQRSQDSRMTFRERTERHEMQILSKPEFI
Sfp inh = Sfp phosphopantetheinyl transferase inhibition. Q9F4F7. Biochemical Sfp PPTase activity, qHTS. Potency, µM, for the others: largest response in the series, negative = inhibition, usual class: inhibitors. 3.5% of 310,000 active. AID 1490;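 note: the enzyme is Sfp with the accession as filed and its product quenches rhodamine fluorescence; potency is the fitted concentration of half-maximal effect; 0% = enzyme reaction without inhibitor and -100% = no enzyme wells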
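Fluorescence-quenching assay with 15 nM Sfp, 5 uM rhodamine-CoA and 12.5 uM BHQ-2-labelled ybbR peptide in pH 7.6 Hepes/MgCl2 buffer. Enzyme was pre-incubated with compound for 15 min at room temperature. Rate was taken from the 30-min fluorescence change (525/598 nm).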
ALDH1A1 block = blocks purified human ALDH1A1 activity; P00352; Purified ALDH1A1, NADH fluorescence, propionaldehyde substrate; Potency, µM (doses to about 75.3 µM), without a hit: at the highest dose activity, negative = inhibition, hits mostly inhibitors; 7.3% of 220,000 active; active = well fitted inhibition curve with a large enough effect, not every such curve was filed as active; inconclusive = small, poorly fitted or top-dose-only effect, or another doubt; inactive = no such curve, though single readings can be large or run the other way;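 note: potency is the fitted concentration of half-maximal effect; plate controls were no enzyme wells and a reference inhibitor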
An asterisk follows results filed as active; ? = inconclusive; . = not tested or not shown; [ ] = another dose, or the depositor's remark. Only some compounds are listed: those with a hit (about 8.5% of all), similar ones and a draw of the others. Unless noted, calls come from the whole dose curve; as a rule, active = well fitted curve in the direction sought with a large enough effect; inconclusive = small, poorly fitted or top-dose-only effect, or another doubt; inactive = no such curve, though single readings can be large; an effect the other way counts as inactive or inconclusive. Unless noted, % is set by controls: 0 for no effect and ±100 for the full control effect.

SMILES	GoLoco inh red	JMJD2E inh	FBPA coupling cs	NPSR antag	Sfp inh	ALDH1A1 block
CCOC(=O)c1ccc(NC(=O)CC2NCCNC2=O)cc1 (stereo unspecified)	89%	-3%	.	5%[46.1 µM]	5%	-5%
O=C(NNC(=O)c1ccccc1F)C1=NN(c2ccccc2)C(=O)CC1	.	.	-3	.	8%	.
c1ccc2c(CN3CCN(Cc4c[nH]c5ccccc45)CC3)c[nH]c2c1	8%[14.2 µM]	.	.	.	.	-11%[13.5 µM]
CC(C)N1CCc2c(sc(NC(=S)NC(=O)c3ccccc3)c2C#N)C1	29%	-5%	-39*	-3%[46.1 µM]	40µM*	13µM*
COCCNCC(=O)C12CC3CC(CC(C3)C1)C2	-16%	14%	0	2%[46.1 µM]	5%	10µM*
C/C=N\NC(=O)COc1cc(C)ccc1C	11%	6%	0	4%	18%	0%
CCN(C(=S)Nc1ccc(C(C)=O)cc1)C1CCCCC1	8%	0%	0	-4%	8%	-7%
CC1CCCCN1C(=O)c1ccc(COc2ccc([N+](=O)[O-])cc2)o1 (stereo unspecified)	0%	-3%	-2	-15%	-27%	14µM*
O=C(COC(=O)Cc1ccc(S(=O)(=O)N2CCOCC2)s1)NCc1ccc(Cl)cc1	32%	-4%	-1	-7%[46.1 µM]	11%	?
CCOC(=O)c1sc2nc(N3CCOCC3)c3c(c2c1N)CC(C)(C)N(C)C3	6%	?	-1	-10%[46.1 µM]	11%	?
O=C(Nc1nc2c(s1)CCCC2)c1cccnc1	15%	14%	-10	-20%[46.1 µM]	?	11µM*
N#Cc1c(Nc2ccc(F)cc2)sc(C(=O)c2ccc(F)cc2)c1N	-7%	1%	0	-5%[46.1 µM]	-2%	22µM*
Cc1ccc(CNC(=O)C2CCN(c3nnc(N4CCCC4=O)s3)CC2)cc1	.	.	2	.	13%	.
CCOc1ccc(Nc2ncnc3c2cnn3-c2ccccc2)cc1	3%	?	1	-16%[46.1 µM]	35%	-10%
CCc1noc(C)c1C(=O)N1CCCC(N2CCN(c3cccc(Cl)c3)CC2)C1 (stereo unspecified)	.	.	.	.	3%	.
NS(=O)(=O)c1cccc(NC(=S)NC(=O)c2cccc([N+](=O)[O-])c2)c1	3%	10%	2	0%	50µM*	?
CCOc1ccc(NC(=O)c2ccc(N)cc2)cc1	8%	6%	2	11%[46.1 µM]	16%	4%
O=C(CSc1nnnn1-c1ccccc1)NC1CCCc2ccccc21 (stereo unspecified)	.	4%	1	5%[46.1 µM]	7%	10µM*
Cc1ccc(S(=O)(=O)Oc2ccc(/C=C(/NC(=O)c3ccccc3)C(=O)NCCCC(=O)O)cc2)cc1	13%	-8%	2	-9%	-3%	2.8µM*
CCNc1nc(NC(C)C)nc(NS(=O)(=O)c2ccc(C)cc2)n1	.	.	-22	.	13%	.
Cn1c(SCC(=O)c2cc(Cl)c(Cl)s2)nnc1-c1ccco1	-4%	-5%	13	35%	18µM*	28µM*
COCCSc1ccccc1C(=O)NCCCn1ccnc1	-18%	5%	3	-8%[46.1 µM]	45µM*	18%
CC(=O)c1c(C)nc(-c2ccc(Cl)cc2)nc1N	24%	?	1	1%	-16%	22µM*
Cc1ccc(NC(=S)N(CCCN2CCCC2)Cc2cccn2Cc2ccc(Cl)cc2)cc1Cl	16%	-13%	1	-59%	3%	?
O=c1cc(CO)oc(C(Nc2ccccn2)c2ccc(F)cc2)c1O (stereo unspecified)	6%	?	-9	-12%[46.1 µM]	10µM*	8.9µM*
SMILES	GoLoco inh red	JMJD2E inh	FBPA coupling cs	NPSR antag	Sfp inh	ALDH1A1 block
Nc1nc(-c2ccc(Cl)c(Cl)c2)c(-c2ccncc2)s1	-14%	?	6	.	22µM*	?
OCCN1CCN(C(=S)c2ccc(Br)cc2)CC1	-1%	4%	2	-6%[46.1 µM]	32µM*	6%
O=C(CCN1C(=O)c2ccc(Br)cc2C1=O)NC1CCCCC1	.	.	.	.	6%	.
Cc1ccc(-c2nn(-c3cc(Cl)ccc3[N+](=O)[O-])c(=O)c3ccccc23)cc1C	-1%	-2%	-8	-23%[46.1 µM]	-16%	-13%
CCOC(=O)C1=C(C)NC(C)=C(C(=O)OCC)C1/C=C/c1ccccc1	4%	?	-2	-21%[46.1 µM]	28%	?
COc1ccc(NC(=S)NC(=O)c2csnn2)cc1	-7%	-5%	3	-10%	-25%	1%
O=C(CCN1CCOCC1)c1ccc(Br)cc1	-9%	4%	0	-17%	-29%	0.1µM*
CC1CC=CC2C1C(=O)N(Cc1ccccc1)C2c1ccc(/C=C/c2ccccc2)cc1F (stereo unspecified)	.	.	0	.	-8%	.
COc1ccc(N2C(=O)C3C(C2=O)C2C=CC3C23CC3)c([N+](=O)[O-])c1 (stereo unspecified)	2%	-6%	-2	-3%	-8%	-2%
N#CC1=C(Nc2ccccc2Cl)SC(c2ccccc2O)NC1=O (stereo unspecified)	-10%	?	13	-8%	13µM*	.
COc1cc(/C=C2\SC(=S)N(C(C(=O)O)c3ccccc3)C2=O)cc(OC)c1OC (stereo unspecified)	-7%	0%	12	-21%	50µM*	.
COc1ccc(CNC(=O)/C=C/C(=O)O)cc1OC	-16%	5%	-2	17%	-4%	?
Cc1onc(C(=O)Nc2sc3c(c2C(N)=O)CCCC3)c1[N+](=O)[O-]	-9%	-4%	-2	-11%	25µM*	.
Cc1onc(-c2ccccc2Cl)c1C(=O)N1CCCC1	.	.	1	.	14%	.
O=S(=O)(c1ccccc1)N(CC(O)COc1ccccc1)c1ccccc1 (stereo unspecified)	-1%	-3%	7	9%	18%	1%
COCCCn1c(SCC(=O)n2c(C)c(C)c3ccccc32)nnc1-c1ccoc1C	11%	-1%	0	-21%[46.1 µM]	-17%	25µM*
COC(=O)c1ccc(NC(=O)CCc2nnc3ccc(N4CCC5(CC4)OCCO5)nn23)cc1	.	.	2	.	15%	.
O=C(NC(=S)Nc1ccc(S(=O)(=O)N2CCCCC2)cc1)c1ccccc1	11%	4%	-3	-25%[46.1 µM]	4%	9.5µM*
CCCC1NC(C(=O)O)Cc2c1[nH]c1ccccc21 (stereo unspecified)	.	.	6	.	-17%	.
COc1ccc(-c2cc(C(F)F)n3ncc(C(=O)Nc4cccc(S(=O)(=O)N5CCOCC5)c4)c3n2)cc1	9%	?	0	-12%	8%	6%
CCn1c(=O)cc(OCC(=O)N2CCCC2)c2ccccc21	10%	-6%	-2	-6%[46.1 µM]	15%	-13%
O=C(NCc1ccccc1)c1ccc2c(=O)n(CC3CCCO3)c(=S)[nH]c2c1 (stereo unspecified)	10%	3%	4	-10%[46.1 µM]	3%	2.8µM*
Cc1cccc(CN2C(=O)N/C(=C/c3cc(C)n(-c4cc(C)ccn4)c3C)C2=O)c1	24%	?	0	16µM*	-11%	?
C#CCNc1nc(C)nc2c1nnn2Cc1ccccc1F	4%	2%	0	-5%[46.1 µM]	9%	11µM*
